# The list is not random: actives were taken first. Their share in the collection is about 2.1%.
# Abeta yeast res: qHTS for compounds that reverse cellular toxicity of Amyloid beta (A-beta) peptide in yeast: Primary Screen | yeast expressing A-beta42, growth rescue, OD600, 48 h; response scale: 0% DMSO, 100% iron-clioquinol control | Potency, µM (highest dose often 46.1 µM), usual class: activators | 0.063% of 410,000 active; note: nearly all actives have a fitted effect of over 55% in size
#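 Growth rescue measured by 600 nm absorbance after 48 h yeast culture at 30 C with compound. Values normalized between DMSO and an equimolar ferric chloride plus clioquinol control.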
# aSyn rescue: qHTS of alpha-syn Inhibitors; Yeast expressing alpha-synuclein, growth rescue, BacTiter-Glo, 24 h; Potency, µM (doses to about 46.1 µM), for inactives: at the top dose growth rescue (activation), usual class: activators; 0.14% of 370,000 active; AID 652106, 2013; note: % of control where 0% means no effect; nearly all actives have a fitted effect of over 65% in size
#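 Galactose-induced alpha-syn yeast (OD600=0.02, raffinose-pregrown) + pinned cpd, 24 hr, 30 deg C; growth by BacTiter-Glo luminescence. Growth restoration scores as activation.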
# FUS yeast rescue: qHTS for Suppressors of FUS Proteinopathy: Primary screen using FUS-linked yeast assay; 0.24% of 390,000 active; S. cerevisiae FUS-expressing, growth rescue, OD600, 24 h; AID 1347120, 2019; Potency, µM (series often up to 76.6 µM), hits mostly activators;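 note: plate controls were DMSO vehicle for no effect and reference control for full effect; nearly all actives have a fitted effect of over 55% in size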
#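 Yeast FUS proteinopathy model; galactose-induced FUS (2%), starting OD 0.005. Cpds in dilution series, 24hr, 30C, 99% humidity. Abs 600 nm growth. Pos ctrl CP55940 (top 92uM final); neg ctrl DMSO.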
# TDP-43 yeast inh: qHTS of TDP-43 Inhibitors. 1.8% of 410,000 active. TDP-43 expressing yeast growth rescue, BacTiter-Glo, 24 h. Potency, µM (titrated, usually from 46.1 µM), for inactives: at the highest dose growth rescue (activation), usual class: activators; note: % of control where 0% means no effect; nearly all actives have a fitted effect of over 50% in size
#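 Cell-based yeast growth screen: TDP-43 expression induced in galactose, inoculum OD600=0.02 after raffinose pregrowth to mid-log. Read-out BacTiter-Glo luminescence at 24 hr, 30 deg C; inhibition of toxicity seen as signal increase.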
# The depositor's hits bear a star; i = inactive; u = inconclusive; x = no result shown; ! = not confirmed by another sample. Calls come from the whole dose curve; as a rule, active = well fitted curve in the direction sought with a large enough effect; inconclusive = small, poorly fitted or top-dose-only effect, or another doubt; inactive = no such curve, though single readings can be large; an effect the other way counts as inactive or inconclusive. Potency is the fitted concentration of half-maximal effect.
SMILES,Abeta yeast res,aSyn rescue,FUS yeast rescue,TDP-43 yeast inh
CCn1nc(C(=O)Nc2cccc3ccccc23)c(Cl)c1Cl,i,-4.4%,i,15.8µM*
CCCNC(=O)c1cc2c(c(-c3cccc(-c4ccccc4F)c3)n1)[C@@H](CCO)N(C(=O)CC1CC1)C2,i,0.0%,u,14.1µM*
CCC(C)c1ccc(NC(=O)CSc2nnc(-c3cccc(C)c3)n2C)cc1 (stereo not given),x,x,i,x
O=C1NC2(CCc3ccccc3C2)C(=O)N1CCOc1cccc(Cl)c1 (stereo not given),u,14.7%,i,20µM*
O=C(Nc1cccc(NC(=O)c2cccnc2Cl)c1)c1ccco1,i,-7.9%,i,-1.0%
N#CC(C#N)=C1C=CC=CN1/C(=C\c1ccccc1)C(=O)c1cccs1,i,u,i,4.47µM*
COc1ccc(C(=O)O/N=C(\N)c2ccccn2)cc1,i,-52.9%,i,-0.6%
CN(C)c1ccc(/C=C/c2c(Br)cnc3ccccc23)cc1,x,-6.8%,x,x
COc1ccc(-n2ccnc2SCC(=O)Nc2ccccc2)cc1,i,0.3%,i,27.7%
CCCN(c1ccccc1CC)S(=O)(=O)c1ccc2c(c1)CC(C)N2C(=O)C1CC1 (stereo not given),i,x,i,-8.3%
Nc1cc(-c2cccc(Br)c2)nn1Cc1ccccc1,i,12.5%,x,u
COc1ccc(CC(=O)NC2CCCc3ccccc32)cc1 (stereo not given),i,-1.2%,i,17.8µM*
Cc1cccc(C)c1OCC(=O)Nc1cccc(NC(=O)c2ccco2)c1,i,3.7%,i,25.1µM*
CC(C)(C)C(=O)O/N=C1/C(=O)N(c2ccccc2)c2ccccc21,i,7.08µM*,i,u
CCCCN1C(=S)NC[C@@H]1Cc1cccc2ccccc12,i,5.5%,u,u
CCN1C(=O)[C@H]2[C@@H](c3ccc(-c4cccc(Cl)c4)cc3)N[C@@](Cc3ccccc3)(C(=O)OC)[C@H]2C1=O,i,16.3%,14.1µM*,2.8%
CC(=O)N/C(=C/c1ccccc1)c1ccncc1,x,0.7%,x,x
CCc1cccc2c(-c3ccccc3)nc(SCC(=O)Nc3ccc(OC)cc3)nc12,i,x,i,15.1%
CCOc1cccc(NC(=O)C2CC(=O)N(C)C(=Nc3cccc(OC)c3)S2)c1 (stereo not given),i,x,u,35.5µM*
CCOc1ccccc1N1CCN(C(=O)c2ccc(-c3ccc(OC(C)=O)cc3)cc2)CC1,i,1.0%,u,20µM*
COCCCNC(=S)N1CCN(c2nc(-c3ccc(F)cc3)cs2)CC1,u,-2.1%,u,22.4µM*
COc1ccc(-n2nnnc2C2CCN(S(=O)(=O)c3ccc(NC(C)=O)cc3)CC2)cc1,i,x,i,-3.8%
CC(=O)C1=C(O)C(=O)N(CC(=O)O)C1c1ccccc1Cl (stereo not given),i,-10.3%,i,15.2%
CCOC(=O)N/C(N)=N/c1nc2ccccc2s1,i,x,i,11.2µM*
CC(=O)c1ccc2c(c1)CC1(C2)Cc2cc3c(cc2C1)C(=O)CC3 (stereo not given),i,-9.7%,x,15.8µM*
SMILES,Abeta yeast res,aSyn rescue,FUS yeast rescue,TDP-43 yeast inh
Cc1cc(C)c2nc(NNC(=O)c3cc(-c4cccs4)nc4ccccc34)sc2c1,u,-8.1%,i,u
COc1cc(/C=C/c2nc(-c3ccccc3O)n[nH]2)cc(OC)c1OC,i,12.8%,x,15.8µM*
O=C(/C=C/c1cccc([N+](=O)[O-])c1)NCCSCc1cccc(Cl)c1,i,22.7%,i,22.4µM*
CC(=O)N1CCc2c(sc3c2c(=O)n(CCc2ccccc2)c(=O)n3Cc2cccc(C)c2)C1,i,x,i,22.4µM*
Fc1ccc(CNC(=S)Nc2ccc(Cl)cc2)cc1,i,0.0%,i,u
CNC(=O)c1ccc(-c2sc3nc(N4CCOCC4)c4c(c3c2N)CC(C)(C)OC4)o1,i,-1.5%,i,17.5%
COC(C/C=C/C(=O)COCc1ccccc1)OC,i,6.2%,i,12.6µM*
CC(=O)Nc1ccc(-c2csc(NC(=O)c3ccc(C)o3)n2)cc1,i,-10.9%,28.2µM*,24.3%
COc1ccc(NC(=O)CCS(=O)(=O)c2ccccc2Cl)cc1S(=O)(=O)Nc1ccc(Cl)cc1,i,-3.0%,31.6µM*,-2.0%
CCOC(=O)c1c(C)[nH]c(C)c1S(=O)(=O)N1CCC(C(=O)Nc2cc(Cl)ccc2OC)CC1,i,x,u,20.1%
Cc1ccc(-c2csc(C(O)c3ccccc3)n2)cc1C (stereo not given),i,u,i,25.1µM*
CC1(C)OC(=O)C2(Cc3ccccc3N3CCC(c4ccccc4)CC32)C(=O)O1 (stereo not given),x,0.9%,x,x
CCOC(=O)c1cccc(NC(=O)C2=C(C)C(=O)OC23CCCCC3)c1,i,x,i,26.7%
OC(c1ccco1)c1nc(-c2ccc(F)c(Cl)c2)cs1 (stereo not given),i,1.1%,i,12.6µM*
O=C(COc1ccccc1Cl)N1CCc2ccccc2C1,i,-4.5%,i,12.6µM*
SCc1nc2ccccc2[nH]1,x,7.2%,x,x
O=C(CCSCc1cccc(Cl)c1)NCCc1ccc(Cl)cc1,i,1.6%,i,11.2µM*!
CN(C)S(=O)(=O)N1CCC(n2cnc3cccnc32)CC1,i,x,i,4.9%
CNc1ccc(/C=C/c2ccnc3ccccc23)cc1,x,-7.6%,x,x
CCn1c(SCC(=O)Nc2nc(-c3ccc(C)cc3)cs2)nnc1-c1ccccc1O,i,-3.3%,i,20µM*
COc1ccc(CNC(=O)c2ccc(Sc3ccc(Cl)cc3)c(NC(C)=O)c2)c(OC)c1,i,x,i,22.4µM*
Nc1cccc2cccnc12,x,-5.6%,x,x
COC(=O)c1ccc2nc(-c3ccc(F)cc3)c(Cc3cccc(F)c3)n2c1,i,-0.4%,i,23.8%
CCCc1cc(C(=O)Nc2c(C)nn(Cc3ccc(Cl)c(Cl)c3)c2C)no1,i,x,i,u
O=C(Cn1cnc2nc3c(cc2c1=O)CCCC3)N1CCN(c2ccccc2)CC1,i,x,i,9.0%
Fc1ccc(N2CCN(C3=Nc4ccccc4Sc4ccccc43)CC2)cc1,x,x,i,x
Cc1cccc(C(=O)O/N=C(\N)Cc2cccc3ccccc23)c1,i,-76.9%,i,-52.5%
C#CCNC(=O)C1=C[C@@H](c2csc3ccccc23)C[C@@H](OCc2ccc(CO)cc2)O1,i,8.3%,i,25.1µM*
Cc1ccc(C(=O)c2coc3ccc(O)c(Cl)c23)cc1,i,-15.5%,i,15.8µM*
CC1CCN(c2oc(-c3cccs3)nc2S(=O)(=O)c2ccc(Cl)cc2)CC1,i,x,i,12.1%
